ChEMBL document CHEMBL4513216, “Probing the Open Global Health Chemical Diversity Library for Multistage-Active Starting Points for Next-Generation Antimalarials” (ACS Infect Dis, 2020)
Among all 65,000 compounds or so, about 2,100 (3.2%) showed an effect of 50% or more. The median lay at about -52%. Only a selection was taken, and strong results are over-represented in it overall.

tested on: Plasmodium falciparum; test: Screen against P. falciparum Asexual Blood Stage (ABS), at 5uM; format: functional, Dd2; settings: tested at 5 uM

Structure (SMILES)	INHIBITION
CCOCCC(=O)Nc1ccnn1-c1ccc(Cl)cc1	-23.8%
Cc1ccc(Br)cc1NC(=O)NC1CCC2(C1)OCCO2 (centres undefined)	-96.9%
OC1CCN(c2ccnc(NCCc3ccccc3Cl)n2)C1 (centres undefined)	61.6%
CN1CCOC(CNC(=O)C2(c3ccccc3)CCC2)C1 (centres undefined)	-66.7%
CCOc1ccc(N(C)Cc2nc(C)c(C)o2)cc1	43.9%
CCNC(=O)[C@@H]1C[C@H](N)CN1c1cc(CC)nc(N(C)C)n1	-67.6%
Cc1noc(C(C)C)c1C(=O)NCC1CCCN1Cc1ccccc1 (centres undefined)	65.7%
CC(C)[C@@H](N)C(=O)NCc1cccnc1N1CCc2ccccc2C1	29%
N#Cc1ccccc1N1CCN(C(=O)NCC(=O)N2CCCC2)CC1	-1.82%
Cn1cc(CN2C[C@H]3CCC[C@@]3(COCC3CC3)C2)cn1	54.1%
CCCn1ncc(CN2C[C@@H]3CCCN3C[C@@H]2Cc2ccccc2)c1C	63.8%
COc1ccc(-n2ccc(C(=O)NCCN3CCC(C)CC3)n2)cc1	-1.58%
O=C(CO[C@@H]1CC[C@H]2[C@H]1OCCN2Cc1ccccn1)N1CCCC1	-59.6%
CN(C(=O)Nc1ccccn1)C1CCCN(c2ccccc2)C1=O (centres undefined)	13.9%
COc1ccc(NC(=O)c2cnc(N3CCN(C)CC3)nc2C)cc1	-103%
Cc1nc2ccn(C(C)C)c(=O)c2cc1C(=O)O	-39.7%
COc1cc(Cl)c(CN2CCC(C(N)=O)C2)cc1Cl (centres undefined)	7.24%
CN(C)S(=O)(=O)N1C[C@H]2CC[C@@H](C1)N(CCC(=O)NCc1ccco1)C2	-109%
COc1ccc(CN(C)[C@@H]2COC[C@H]2c2ccc(F)cc2)c(OC)c1	9.39%
CN(Cc1ccccc1)C(=O)[C@@H]1Cc2[nH]cnc2CN1C	42.2%
Cc1c[nH]nc1C1CCCN1Cc1nccn1C (centres undefined)	57.3%
CN(Cc1ccco1)[C@@H]1CN(Cc2ccc(F)cc2)[C@@H]2CCCO[C@H]12	56.5%
O=C(NC1CC1)[C@@]12CCO[C@@H]1CCN(Cc1ccc3c(c1)OCO3)C2	-28.1%
Cc1ccc(C(=O)O)c(N2Cc3cnc(C(C)(C)C)nc3C2)n1	-21.3%
CN(C)CC(C)(C)CN1CCC(c2ccnc(-c3cccc(O)c3)c2)C1 (centres undefined)	69.5%
c1ccc(-c2nc(CN3CCCC3Cn3cncn3)co2)cc1 (centres undefined)	-69.1%
COc1ccsc1C(=O)NC1CCN(c2cccc(F)c2)CC1	27.7%

Structure (SMILES)	INHIBITION
CCN(CC)c1ccc(C2c3c(n[nH]c3C)N=C3COC(=O)C32)cc1 (centres undefined)	-48.4%
Cc1ccc(CN2Cc3nnn(C)c3C(COCc3ccccc3)C2)s1 (centres undefined)	-43.4%
c1ccc(-c2noc(CCNC3CCOC4(CCOCC4)C3)n2)nc1 (centres undefined)	-80.1%
c1ccc2c(c1)ccn2CCCNC1CCOC2(CCOCC2)C1 (centres undefined)	61.8%
CC(C)(C)c1csc(CCNC(=O)[C@H](c2ccccc2)n2cnnn2)n1	-92.7%
CC(C)NC(=O)C1(Cc2ccccc2-c2cncnc2)CCCNC1 (centres undefined)	-14.3%
NC(=O)c1ccc(C(=O)N2CCCCC2Cn2cccn2)s1 (centres undefined)	-33.2%
Cc1cnn(CC(=O)N2CCC(Nc3ccc(C)nn3)CC2)c1	56.7%
CSc1nccc(N2CCC(NCc3ccc4c(c3)OCO4)CC2)n1	51.4%
CNc1nc2cn(C3CCCC3)c(=O)c-2c[nH]1	-45.905%
CN1CCN(Cc2ccncc2)C(=O)C12CCN(c1nccs1)CC2	-78.4%
Cc1cccc(C(=O)N2CC[C@]3(C[C@H](OCc4ccccn4)CO3)C2)c1	-121%
Cc1cnn(CCNCC(O)COc2ccc(F)cc2)c1 (centres undefined)	47.3%
Cc1nn(C)c(C)c1-c1cc(-c2cc(CC(=O)O)cs2)nc(N)c1C#N	-66.5%
CC(O)CNCc1c[nH]nc1-c1cc2ccccc2o1 (centres undefined)	-15.3%
CC(=O)c1ccc(NC(=O)c2ccc3c(c2)C2(CCCCC2)CN3)cc1	20.8%
CCC(CC)C(=O)NCCC(=O)N1CCN(c2ccccn2)CC1	-123%
CCn1cc(CNCC(c2ccc(Cl)cc2)n2cccn2)cn1 (centres undefined)	60.8%
Cn1c2ccccc2c2ncn(CCN3CCOCC3)c(=O)c21	-57.9%
Cc1cc(C)n(C2CN(CC(O)COc3ccc(F)cc3)C2)n1 (centres undefined)	-18.8%
COc1cccc(CN2C[C@@H]3COC[C@]3(COCc3ccncc3)C2)c1	33.5%
CN(C)C(=O)CN1CCCC1c1cccc(Cc2ccccc2F)n1 (centres undefined)	68.8%
O=C(c1cnccn1)N1CCC2(CC1)CCN(Cc1ccccn1)C2=O	-85.2%
Cc1cccc(CN2CCc3c(COCC(=O)N(C)C)nn(C)c3C2)n1	-107%
Cc1csc2c(N3CCC(NCCc4ccnn4C)CC3)ncnc12	-18.8%
COCCNC(=O)c1sccc1N(C)S(=O)(=O)c1ccc(Cl)cc1	-88.8%
Cc1noc(CN2CCOC(CN(C)C)C2)n1 (centres undefined)	-84.3%
